A selection: hits, their analogues and other compounds. The true share with any hit is near 21%.
Sm TGR block: qHTS Assay for the Inhibitors of Schistosoma Mansoni Peroxiredoxins | Schistosoma mansoni thioredoxin glutathione reductase (TGR), Q962Y6 | purified TGR, DTNB reduction, TNB absorbance 405 nm | Potency, µM (series often up to 114 µM), without a hit: at the top dose activity change, negative = inhibition, hits mostly inhibitors | 360,000 tested, 3% active | AID 485364, 2010; also: potency is read from the fitted curve at half-maximal effect; % is scaled to controls: 0 for no effect and ±100 for the full control effect; nearly all actives have a fitted effect of over 60% in size
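First, TGR (20 nM dispensed) and NADPH were mixed with compound. Second, a 15 min room-temperature incubation followed. Third, further NADPH and then DTNB were added to start the reaction. Finally, TNB absorbance was monitored kinetically.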
Pf growth 48h: Primary qHTS for delayed death inhibitors of the malarial parasite plastid, 48 hour incubation | P. falciparum luciferase growth in erythrocytes, 48 h | Potency, µM (top dose mostly 28.7 µM), without a hit: at the highest dose activity change, negative = inhibition, most hits filed as inhibitors | 310,000 tested, 5.9% active | AID 504832, 2011; also: potency is read from the fitted curve at half-maximal effect; % is scaled to controls: 0 for no effect and ±100 for the full control effect
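A one-generation exposure of luciferase-tagged malaria parasites in RPMI 1640/Albumax erythrocyte culture, 37 C and 5% CO2. Inhibition is inferred from decreased luminescence after adding detection reagent.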
Shiga inhibitor: A qHTS for Small Molecule Inhibitors of Shiga Toxin. Vero cells, Shiga toxin protein synthesis inhibition reporter. 290,000 tested, 9.2% active. inhibition, % at 38.7 µM. AID 2315, 2010; in the data active = inhibition mostly above about 28%, no sharp cut-off; inactive = mostly below about 43%; also: 0% is about no effect
Cycloheximide cs: Cycloheximide Counterscreen for Small Molecule Inhibitors of Shiga Toxin; cell reporter, cycloheximide protein synthesis inhibition counterscreen; max response, %; 300,000 tested, 12% active; in the data active = max response mostly above about 13%, no sharp cut-off; inactive = mostly below about 14%; also: read at 38.3 µM for the half of the compounds with a filed dose; 0% is about no effect
Pf growth 96h: Primary qHTS for delayed death inhibitors of the malarial parasite plastid, 96 hour incubation | P. falciparum luciferase reporter growth, 96 h | Potency, µM (top dose mostly 28.7 µM), for the others: at the highest dose activity change, negative = inhibition, most hits filed as inhibitors | 320,000 tested, 6.9% active; also: potency is read from the fitted curve at half-maximal effect; % is scaled to controls: 0 for no effect and ±100 for the full control effect
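Erythrocytes infected with luciferase-expressing P. falciparum were dispensed at 2% hematocrit and 0.05% parasitemia (final), then incubated with compounds 96 hours at 37 C in 5% CO2. Luminescence after detection reagent addition reported growth.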
NS1 inh: qHTS Assay for Inhibitors of Influenza NS1 Protein Function; Potency, µM (doses to about 46.1 µM), without a hit: at the highest dose activity, positive = more growth; 270,000 tested, 0.4% active; AID 2326, 2010; calls by dose curve; also: potency is read from the fitted curve at half-maximal effect; actives are rising curves; nearly all actives have a fitted effect of over 50% in size
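Compounds were scored for reversing the slow growth caused by influenza A NS1 in S. cerevisiae, measured by optical density at 600 nm. Assay medium contained 2% galactose at pH 6.0; NS1-free yeast of the same strain were the positive control.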
Starred values were filed as active, the others as inactive; i = inactive; u = inconclusive; x = no result shown; ! = a repeat was not active; [ ] = dose if it differs, or a comment. Unless noted, calls follow the shape of the dose curve; as a rule, active = well fitted curve in the direction sought with a large enough effect; inconclusive = small, poorly fitted or top-dose-only effect, or another doubt; inactive = no such curve, though single readings can be large; an effect the other way counts as inactive or inconclusive.

SMILES	Sm TGR block	Pf growth 48h	Shiga inhibitor	Cycloheximide cs	Pf growth 96h	NS1 inh
Cc1cc(C)n(-c2nc(C(=O)O)cs2)n1	62%	11%	-5	8	7%	x
CCCCN(C)C(=O)c1nc2ccccn2c1CN1CCN(c2ccccn2)CC1	2%	0%	-12	-2	u	1%
CC(C(=O)OCC(=O)c1ccc(Br)cc1)N1C(=O)C2C3C=CC(C3)C2C1=O (centres undefined)	7%	27%	-5	-3	-2%	-1%
Cc1ccsc1/C=N\NC(=O)c1cc(C(C)(C)C)[nH]n1	x	0%	104*	24*	u	-1%
Cc1ccc(C)c(Nc2ncnc(N)c2[N+](=O)[O-])c1	7%	3%	-5	-3	2.1µM*	1%
COc1ccc(OC)c2[nH]c(=O)c(CCNC(=O)c3ccc(S(=O)(=O)N4CCCCC4)cc3)cc12	8%	9.3µM*	6	0	55%	-33%
O=C(NC1CCN(c2ncccn2)CC1)c1ccccc1Cl	10%	-10%	1	4	10µM*	0%
Cc1ccc(CCNC(=O)Cn2c(-c3cccs3)cc3ccccc32)cc1	-2%	x	x	x	x	x
COc1ccc(C(=O)Nc2ccc(S(=O)(=O)Nc3nccc(C)n3)cc2)cc1[N+](=O)[O-]	2%	0%	x	-2	-81%	14%
CC(=O)NC1=C(OS(=O)(=O)c2ccc(C)cc2)CN(C)C1=O	x	x	x	x	x	-6%
CS(=O)(=O)N(CCc1ccccc1)CC(=O)Nc1ccc2c(c1)OCO2	u	3%	-11	7	0%	-11%
N#CCC1c2ccccc2CCN1C(=O)Nc1ccc(C(F)(F)F)cc1 (centres undefined)	-26%	13µM*	-10	15	5.9µM*	0%
CCC(C)(C)n1nnnc1C(c1ccc(C)cc1)N1CCN(Cc2ccc3c(c2)OCO3)CC1 (centres undefined)	2%	15µM*	-3	-4	u	3%
COc1ccc(C2/C=C\CN(C(=O)c3ccccc3)C(Cc3ccccc3)C(=O)N2Cc2ccc(F)cc2)cc1 (centres undefined)	x	x	-4	25	x	x
CC(C)(C)c1nnc(NC(=O)c2cccnc2)s1	-3%	33%	28	21*	74%	-3%
O=C(CN1C(=O)S/C(=C\c2ccc(Cl)cc2)C1=O)NCCCn1ccnc1	-5%	-26%	26	17*	u	16%
Cc1cccc(OCC(=O)O/N=C(\N)c2ccc(Cl)cc2)c1	-19%	28%	-7	-3	u	-49%
O=C(c1ccc2c3c(cccc13)CC2)C1CCCN(C(=O)c2cc[n+]([O-])cc2)C1 (centres undefined)	0%	-6%	-3	-3	2.9µM*	0%
COc1ccc2c(c1)-c1nc(N)sc1CC2	x	2%	10	3	-13%	-45%
CCC(=O)N1CCc2cc(S(=O)(=O)N3CCCCCC3)ccc21	0%	-13%	-5	8	u	-7%
CN(Cc1ccc(N(C)C)cc1)C(=O)c1cc2ccccc2o1	-12%	28%	68*	28*	66%	0%
COCCN1C=C(C(=O)OC)C(c2cc(Br)c(OC)c(OC)c2)C(C(=O)OC)=C1	1%	3.3µM*	17	12	4%	-11%
O=C(N/N=C/c1c[nH]c2ccccc12)c1ccc(Cl)cc1	-7%	40%	72*	34*	u	-7%
Cc1cccc(N2CCc3c2nc2ccc(Br)cc2c3N)c1	1%	u	43	16*	-15%	-22%
O=C(O)CC(CNS(=O)(=O)c1ccccc1)c1ccccc1 (centres undefined)	8%	19%	-8	-4	10µM*	3%
SMILES	Sm TGR block	Pf growth 48h	Shiga inhibitor	Cycloheximide cs	Pf growth 96h	NS1 inh
Cc1n[nH]c(C)c1CCN(C)Cc1cn(C)nc1-c1ccc2c(c1)OCCO2	u	28%	-10	-2	1.3µM*	5%
Cc1nc2c([nH]c3ccccc32)c(=O)n1N	-10%	55%	88	28*	u	x
COc1cc2c(cc1OC)C(c1cc(OC)c(OC)c(OC)c1)NCC2 (centres undefined)	4%	-1%	7	-2	-6%	-2%
Cc1ccc(C(C(=O)NC2CCCCC2)N2CCOCC2)cc1 (centres undefined)	-1%	16%	-9	2	10µM*	2%
COc1ccc(N=C(NN)c2ccc3ccccc3n2)cc1	3%	130%	20	17	2%	13%
Cc1ccccc1OCC(=O)Nc1ccc(OCc2cc(=O)n3ccsc3n2)cc1	9%	x	x	x	x	x
CCn1c(O)c(/C=N/N2CCOCC2)c(=O)n(CC)c1=S	3%	-1%	-4	1	19%	-8%
CC(C)n1cnc2c(oc3ccccc32)c1=O	-11%	64%	67*	32*	21%	2%
O=C(Cc1c[nH]c2ccccc12)N1CCc2ccccc21	-11%	-26%	87*	30*	10µM*	-5%
NC(N)=NC1=NC(=O)C(Cc2ccccc2)S1 (centres undefined)	3%[57.1 µM]	0%	-2	19*	u	0%
CCOc1ccccc1NC(=O)Nc1ccncc1	20%	3.3µM*	14	5	15%	1%
S=C(Nc1ccc2cn[nH]c2c1)Nc1ccccc1Cl	u	114%	51*	73*	175%	-4%
COc1cccc(/C=N/NC(=O)c2ccc([N+](=O)[O-])cc2Cl)c1O	-1%	u	-18	17*	27%	-6%
Cc1cc(-c2ccc(C)c(S(=O)(=O)N3CCN(c4ccccn4)CC3)c2)on1	0%	u	-10	12	u	-14%
O=C(c1cc(-c2ccc(O)cc2)on1)N1CCc2ccccc2C1	2%	x	46	5	0.37µM*	-99%
